Sampled rows, rich in hits. Any-hit rate of the full collection: about 19%.
HT1080-NT tox: kills 2HG-producing HT-1080-NT fibrosarcoma cells; HT-1080-NT fibrosarcoma viability, CellTiter-Glo ATP luminescence, 48 h; Potency, µM (doses to about 46.1 µM), without a hit: at the top dose activity, negative = less viability, usual class: cytotoxic; actives 1.6% (n = 360,000); AID 686970;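 note: NT is the 2HG producing partner of a matched IDH1 knockdown line; potency is the fitted concentration of half-maximal effect; 0% = DMSO-treated cells and -100% = media-only wells without cells; nearly all actives have a fitted effect of over 55% in size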
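Fibrosarcoma NT cells, 750 per well in 5% FBS RPMI, were exposed to compound for 48 hours. Viability: CellTiter-Glo luminescence.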
DT40 TDP1 no CPT: qHTS for Inhibitors of human tyrosyl-DNA phosphodiesterase 1 (TDP1): qHTS in cells in absence of CPT. Potency, µM (series often up to 46.2 µM), without a hit: at the top dose activity change, negative = growth inhibition, most hits filed as inhibitors. DT40 Tdp1-/- hTDP1 cells, no CPT, ATP luminescence, 48 h. actives 15% (n = 420,000); note: potency is the fitted concentration of half-maximal effect; nearly all actives have a fitted effect of over 55% in size
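Readout: luminescence from CellTiter-Glo after 30 min in the dark at RT. Cells: DT40 Tdp1-/- with stable hTDP1, 400/well. Exposure: compounds alone, ≥48 hr, 37 °C.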
DT40 TDP1 CPT: growth inhibition of DT40 Tdp1-/-;hTDP1 cells with camptothecin (screen for TDP1 inhibitors); chicken DT40 Tdp1-/-;hTDP1 cells + 20 nM CPT, ATP luminescence, 48 h; Potency, µM (series often up to 46.2 µM), for the others: top-dose activity change, negative = growth inhibition, usual class: inhibitors; actives 12% (n = 420,000); AID 686979; note: potency is the fitted concentration of half-maximal effect; nearly all actives have a fitted effect of over 55% in size
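Chicken DT40 Tdp1-/- cells complemented with human TDP1, 400 cells/well, exposed to compounds plus 20 nM camptothecin for at least 48 h at 37 C; viability read as ATP content by CellTiter-Glo luminescence.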
HT1080 IDH1KD tx: kills HT-1080 cells with IDH1 knockdown; HT-1080 IDH1 knockdown viability, ATP luminescence, 48 h; Potency, µM (highest dose often 46.1 µM), without a hit: at the highest dose activity, negative = toxicity, actives largely listed as cytotoxic; actives 2% (n = 360,000);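 note: potency is the fitted concentration of half-maximal effect; 0% = DMSO wells and -100% = cell-free medium wells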
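% activity derives from luminescence (CellTiter-Glo), normalised to DMSO and no-cell wells. HT-1080-IDH1KD cells, 750/well, had 48 h compound exposure at 37 °C.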
IL1B secr inh: inhibitors of inflammasome signaling (IL-1 beta secretion) | THP-1 LPS/ATP IL-1B secretion, AlphaLISA, 16 h; active compounds read low | activity change, % at 57.5 µM | actives 4.7% (n = 360,000) | AID 743279; in the data active = activity change below about -50%; inconclusive = mostly about -30% to -49%
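THP-1 cells pretreated 1 hr with compounds (up to 57.5 uM final), then stimulated with LPS (250 ng/mL final) plus ATP (1.25 mM final); secreted IL-1B measured by AlphaLISA after 16 hr, decreased signal indicating inhibition.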
An asterisk follows results filed as active; ? = inconclusive; . = not tested or not shown; [ ] = dose if it differs, or a comment. Unless noted, calls come from the whole dose curve; as a rule, active = well fitted curve in the direction sought with a large enough effect; inconclusive = small, poorly fitted or top-dose-only effect, or another doubt; inactive = no such curve, though single readings can be large; an effect the other way counts as inactive or inconclusive. Unless noted, % is set by controls: 0 for no effect and ±100 for the full control effect.

SMILES | HT1080-NT tox | DT40 TDP1 no CPT | DT40 TDP1 CPT | HT1080 IDH1KD tx | IL1B secr inh
CCCN1C(=O)c2ccccc2NC1c1ccc(OC)c(COc2ccc([N+](=O)[O-])c(C)c2)c1 (configuration not stated) | . | 17.8µM* | ? | . | .
CC1(C)CC(=O)C=C(NC2=CC3OC(c4ccccc4)OCC3OC2=O)C1 (configuration not stated) | ? | 6.51µM* | 5.8µM* | 20.6µM* | -24.7
O=C(CCNS(=O)(=O)c1ccccc1C(F)(F)F)N1CCCCCCC1 | 6.1% | 1.9% | -26.7% | 1.5% | -2.3
COc1ccc(NC(=O)C2(C)Cc3c(-c4ccc5c(c4)OCO5)ccnc3O2)cn1 (configuration not stated) | ? | 2.59µM* | 3.26µM* | 2.91µM* | 31.4
COc1cccc(CNC23CC4CC(CC(C4)C2)C3)c1OCc1ccccc1 | -25.3% | 10.3µM* | 9.2µM* | -11.6% | -96.5*
Cc1ccc(C(=O)Nc2nnc(-c3ccncc3)o2)cc1 | -17.1% | ? | ? | -28.2% | 1.5
Cc1ccccc1C(=O)Nc1nnc(SC(C)C)s1 | -14.7% | -1.5% | -18.9% | 1.5% | -4.5
Cc1nc2ccccc2n1/C(=N\S(=O)(=O)c1ccccc1)c1ccccc1 | -1.8% | -11.3% | -13.2% | 7.1% | 29.9
COc1ccccc1C(=O)Nc1cc2c(cc1N1CCOCC1)n(C)c(=O)n2C | . | -3.9% | -20.2% | . | .
Cn1c(SCc2ccc(F)cc2Cl)nc2ccccc2c1=O | -2.7% | 14.6µM* | ? | -11.8% | 45.4
C/C(=N\NC(=O)c1cc(C2CC2)nc2ccccc12)c1ccc(C)s1 | -16.7% | ? | ? | -29.0% | 4.6
CCOC(=O)c1sc(NC(=O)C2C3C=CC(C3)C2C(=O)O)nc1C (configuration not stated) | 5.4% | -2.7% | -17.2% | -14.8% | 7.1
CNC(=O)c1ccc(NC(=O)C2CCN(S(=O)(=O)c3cccc(C(F)(F)F)c3)CC2)cc1 | -0.1% | -3.5% | 4.1% | -2.5% | 25.9
Cc1c(N=Nc2c(-c3ccc([N+](=O)[O-])cc3)[nH]n(C(N)=S)c2=O)cccc1[N+](=O)[O-] | ? | 2.91µM* | 2.91µM* | ? | ?
Cc1ccc(CN(Cc2ccco2)C(=O)COc2c(C)cc(C)cc2C)cc1 | . | 9.2µM* | 23.1µM* | . | .
O=c1[nH]c(/C=C/c2ccccc2Cl)nc2ccccc12 | -3.3% | ? | 16.4µM* | -1.1% | -3.4
O=C(NCCN1CCC(n2c(=O)[nH]c3ccccc32)CC1)c1cccnc1Cl | 14.9% | -27.9% | ? | 11.6% | ?
CN(C(=O)CSc1nnc(-c2ccccc2F)o1)C1CCCCC1 | . | 1.2% | -4.3% | . | .
COc1cc2ncc(S(=O)(=O)c3ccccc3)c(N3CCCC(C)C3)c2cc1OC (configuration not stated) | -25.2% | 11.6µM* | ? | ? | -29.7
COc1ccc(OC)c(NS(=O)(=O)c2ccc(SC)cc2)c1 | ? | 16.4µM* | 9.2µM* | ? | 36.0
Cc1ccc(CN2CN(S(=O)(=O)c3cccs3)c3nc4ccccc4nc32)cc1 | 7.6% | 20.6µM* | 16.4µM* | 12.3% | -20.7
COc1ccc(OC)c(NC(=O)CSC2=Nc3ccccc3C3=NC(CC(=O)NCc4ccc5c(c4)OCO5)C(=O)N23)c1 (configuration not stated) | . | 23.1µM* | ? | . | .
CCOc1cc(Cl)c(S(=O)(=O)NCCCN2CCOCC2)cc1Cl | 0.3% | ? | ? | 2.4% | -12.1
CCOC(=O)[C@H]1[C@H]2COc3ccc(C)cc3[C@@H]2N2C(=O)CN(Cc3ccco3)C(=O)[C@@]12C | -2.5% | -21.1% | -29.5% | 0.0% | -1.5
COc1ccc(CNC(=O)Cn2c(=O)nc(-c3ccccc3)c3ccccc32)cc1OC | . | 16.4µM* | ? | . | .
CCOC(=O)C1C(c2ccccc2)C(C(=O)OCC)S(=O)(=O)C(CCN(CC)CC)S1(=O)=O (configuration not stated) | -4.1% | -14.7% | -19.0% | -2.2% | -5.9
COc1ccc(C(O)c2nc3ccccc3n2C)cc1OC (configuration not stated) | ? | 11.6µM* | 9.2µM* | -29.1% | 0.7
Cc1ccc(S(=O)(=O)N2CCC(C(=O)Nc3ccccc3N3CCCCC3)CC2)cc1 | -6.6% | ? | 18.4µM* | 7.1% | -17.0
